Inconclusive results are not listed. The source made the active and inactive calls. Calls follow the shape of the dose curve; as a rule, active = well fitted curve in the direction sought with a large enough effect; inconclusive = small, poorly fitted or top-dose-only effect, or another doubt; inactive = no such curve, though single readings can be large; an effect the other way counts as inactive or inconclusive.
Key:
[1] = target: Alpha-galactosidase A (Homo sapiens) (UniProt P06280); assay: Counterscreen for Glucocerebrosidase Inhibitors: qHTS Assay for Human alpha-Galactosidase at pH 4.5 (AID 992)
In short: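 Human enzyme (2 nM) with 80 uM 4-methylumbelliferyl alpha-D-galactopyranoside in 50 mM citric acid, 0.005% Tween-20, pH 4.5, 20 min at room temperature. Compounds 0.7 nM–77 uM; fluorescence Ex 365/Em 440 after pH 10 stop; AC50 from Hill fits.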

[2] = target: Alpha-galactosidase (Coffea arabica) (UniProt Q42656); assay: Counterscreen for Glucocerebrosidase Inhibitors: qHTS Assay for Coffee Bean alpha-Galactosidase at pH 5.9 (AID 998)
In short: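 Green coffee bean enzyme (2 nM) with 4-methylumbelliferyl alpha-D-galactopyranoside (80 uM) in 50 mM citric acid, 0.005% Tween-20, pH 5.9, 20 min at room temperature; compounds 0.7 nM–77 uM. Stopped at pH 10, fluorescence Ex365/Em440; Hill-fit AC50.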

[3] = Cell Viability - LYMP2-025 (AID 976); also: series mostly up to about 92 µM
In short: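 In qHTS format, LYMP2-025 lymphoblastoid cells in complete culture medium received compound for 24 hr; ATP-based CellTiter-Glo signal gave viability, with AC50 derived by Hill equation.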

[4] = Cell Viability - LYMP2-002 (AID 977);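 also: series mostly up to about 92 µM; compound exposure lasted 24 h at 37 °C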
In short: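 Human lymphoblastoid LYMP2-002 cells, 2500 per well, exposed to compounds for 24 h at 37 C in complete medium; viability read as intracellular ATP by CellTiter-Glo luminescence, AC50 from Hill fits.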

[5] = Cell Viability - LYMP2-006 (AID 978); also: series mostly up to about 92 µM; nearly all actives have a fitted effect of over 60% in size
In short: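 qHTS, 1536-well; 2500 cells/well, 5 hr 37 C; cpd 24 hr 37 C; CellTiter-Glo 30 min RT; luminescence. Tetraoctylammonium bromide pos. ctrl. AC50 via Hill eqn.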

[6] = Cell Viability - LYMP2-007 (AID 979);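 also: cells exposed to compound for 24 h before reading; nearly all actives have a fitted effect of over 60% in size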
In short: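 Acute toxicity is scored as a concentration-dependent fall in intracellular ATP in human lymphoblastoid cells treated 24 hr at 37 C, measured by luciferase luminescence; Hill-equation modelling yields AC50.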

[7] = Cell Viability - LYMP2-008 (AID 980); also: nearly all actives have a fitted effect of over 60% in size
In short: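 Acute cytotoxicity is scored as concentration-dependent loss of cellular ATP in a human lymphoblastoid line after 24 hr treatment at 37 C. ATP is quantified by luciferase luminescence.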

[8] = Cell Viability - LYMP2-010 (AID 981); also: nearly all actives have a fitted effect of over 55% in size
In short: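 Acute toxicity is scored as a concentration-dependent loss of cellular ATP in human lymphoblastoid cells after 24 hr compound exposure in complete medium. Tetraoctylammonium bromide is the positive control.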

[9] = Cell Viability - LYMP2-012 (AID 982);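 also: cellular ATP by luciferase luminescence where a drop means cytotoxicity; cells exposed to compound for one day before reading; nearly all actives have a fitted effect of over 55% in size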
[10] = Cell Viability - LYMP2-014 (AID 983); also: series mostly up to about 92 µM; nearly all actives have a fitted effect of over 50% in size
In short: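 Decrease in intracellular ATP after 24 hr treatment at 37 C, measured by luciferase luminescence, indicated cytotoxicity. Concentration-response data were fitted with the standard Hill equation to give AC50.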

[11] = Cell Viability - LYMP2-016 (AID 984); also: nearly all actives have a fitted effect of over 55% in size
In short: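 qHTS, 1536-well: 2500 LYMP2-016 cells/well, 5 hr 37 C, compound added, 24 hr 37 C, CellTiter-Glo 30 min RT, luminescence. Tetraoctylammonium bromide positive control. AC50 via Hill fit.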

[12] = Cell Viability - LYMP2-018 (AID 985);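 also: compound exposure lasted 24 hr at 37 °C; nearly all actives have a fitted effect of over 50% in size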
In short: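 Acute cytotoxicity is scored as a concentration-dependent drop in intracellular ATP after 24 hr exposure of the lymphoblastoid line in complete culture medium, measured by luciferase luminescence. Potency is expressed as AC50 from Hill modelling.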

[13] = Cell Viability - LYMP2-020 (AID 986); also: series mostly up to about 92 µM; nearly all actives have a fitted effect of over 55% in size
In short: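 Acute cytotoxicity in a human lymphoblastoid line is scored as a concentration-dependent fall in cellular ATP after 24 hr at 37 C in complete medium. The positive control is tetraoctylammonium bromide, and potency is given as Hill-fit AC50.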

[14] = Cell Viability - LYMP2-024 (AID 988); also: nearly all actives have a fitted effect of over 60% in size
In short: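 Acute toxicity is measured as concentration-dependent loss of intracellular ATP in a human lymphoblastoid line treated 24 hours at 37 C. Luciferase luminescence quantifies ATP; AC50 values come from standard Hill-equation modelling.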

[15] = Cell Viability - LYMP2-026 (AID 989); also: nearly all actives have a fitted effect of over 50% in size
In short: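 Concentration-dependent loss of intracellular ATP in human lymphoblastoid cells after 24 hr at 37 C, quantified by luciferase luminescence. AC50 derived from standard Hill equation.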

[16] = Cell Viability - LYMP1-002 - Assay at 24 hr (AID 993)
In short: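 qHTS, LYMP1-002 lymphoblastoid, 24 h cpd, 37 C, CellTiter-Glo ATP luminescence; AC50 via Hill eq.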

[17] = Cell Viability - LYMP1-002 - Assay at 40 hr (AID 994); also: nearly all actives have a fitted effect of over 60% in size
In short: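 Viability in the human lymphoblastoid line was measured as intracellular ATP via CellTiter-Glo after 40 hr compound exposure. Tetraoctylammonium bromide served as positive control.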

[18] = Cell Viability - LYMP2-022 (AID 987); also: nearly all actives have a fitted effect of over 55% in size
In short: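 Acute toxicity in a human lymphoblastoid line is scored as decreased intracellular ATP after 24 hr compound treatment at 37 C. ATP is measured by CellTiter-Glo luminescence; curves are fitted with the Hill equation to give AC50.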

Measured: Potency

Sequence of Alpha-galactosidase (Coffea arabica) (Q42656 whole entry, looked up): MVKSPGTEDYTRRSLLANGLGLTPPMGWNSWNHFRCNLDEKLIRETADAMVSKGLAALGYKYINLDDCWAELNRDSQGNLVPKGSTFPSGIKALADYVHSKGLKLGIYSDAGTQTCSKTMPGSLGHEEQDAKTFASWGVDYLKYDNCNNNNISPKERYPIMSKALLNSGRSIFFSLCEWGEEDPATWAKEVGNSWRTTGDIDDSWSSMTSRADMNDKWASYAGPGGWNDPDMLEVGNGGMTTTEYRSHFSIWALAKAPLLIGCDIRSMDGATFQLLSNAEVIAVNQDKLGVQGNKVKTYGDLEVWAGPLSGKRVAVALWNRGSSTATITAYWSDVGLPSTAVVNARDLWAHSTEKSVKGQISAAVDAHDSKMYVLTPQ
Sequence of Alpha-galactosidase A (Homo sapiens) (P06280 whole entry, looked up): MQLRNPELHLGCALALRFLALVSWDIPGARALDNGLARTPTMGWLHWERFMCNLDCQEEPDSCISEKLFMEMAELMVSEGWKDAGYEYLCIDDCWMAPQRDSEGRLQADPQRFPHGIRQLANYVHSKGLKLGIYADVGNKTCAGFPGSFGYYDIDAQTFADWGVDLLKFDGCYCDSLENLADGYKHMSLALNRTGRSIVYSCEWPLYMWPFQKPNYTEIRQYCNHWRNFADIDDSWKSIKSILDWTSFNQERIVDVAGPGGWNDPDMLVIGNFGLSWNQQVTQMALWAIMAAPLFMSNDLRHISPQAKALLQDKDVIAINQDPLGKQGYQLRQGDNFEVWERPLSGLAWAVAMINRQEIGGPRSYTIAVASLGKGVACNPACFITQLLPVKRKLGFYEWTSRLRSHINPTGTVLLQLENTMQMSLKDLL

CCCN1CCC[C@H](c2cccc(O)c2)C1
inactive: [1] | [2]

CC(C)(O)C(=O)Nc1ccc([N+](=O)[O-])c(C(F)(F)F)c1
not listed: [1] | [2] | [18]
inactive: all other assays above

O=[N+]([O-])c1c(Cl)c(Cl)cc(Cl)c1Cl
not listed: [1] | [2]
inactive: all other assays above

Cc1cccc(C#Cc2ccccc2)n1
inactive: [2]

CN[C@@H]1C[C@@H](c2ccc(Cl)c(Cl)c2)c2ccccc21
inactive: [1] | [2]

C[N+](C)(C)CC(=O)O
inactive: [2]

C[C@]12C[C@H](O)[C@H]3[C@@H](CCC4=CC(=O)CC[C@@]43C)[C@@H]1CC[C@@H]2C(=O)CO
inactive: [2]

Clc1cnc(Oc2ccc(Oc3ncc(Cl)cc3Cl)cc2)c(Cl)c1
inactive: [1] | [2]

CCN(CC)CCNC(=O)c1ccc(NC(C)=O)cc1
inactive: [2]

Cc1nc(-c2ccc(-c3ccc(C(=O)N4CCc5cc6c(cc54)C4(CCN(C)CC4)CO6)cc3)c(C)c2)no1
inactive: [1] | [2]

NCCS
inactive: [2]

Cc1c(C(=O)c2cccc3ccccc23)c2cccc3c2n1[C@H](CN1CCOCC1)CO3
inactive: [1] | [2]

CCOP(=O)(NC(C)C)Oc1ccc(SC)c(C)c1 (stereo not drawn)
not listed: [1] | [2]
inactive: all other assays above

Nc1ccc(Cl)cc1N
not listed: [1] | [2] | [18]
inactive: all other assays above

CCCN1CCO[C@@H]2c3cc(O)ccc3OC[C@H]21
inactive: [1] | [2]

CC(C)Oc1cccnc1N(C)C1CCN(Cc2ccccc2)CC1
inactive: [1] | [2]

CCOC(=O)C1=C[C@@]2(CC)CCCN3CCc4c(n1c1ccccc41)[C@H]32
inactive: [2]

COc1ccc2c(c[n+](C)c3c4cc5c(cc4ccc23)OCO5)c1OC
inactive: [1] | [2]

CS(=O)(=O)Nc1ccc([N+](=O)[O-])cc1Oc1ccccc1
inactive: [2]

C1CCC(NC2CCCCC2)CC1
not listed: [1] | [2]
inactive: all other assays above

CC#C[C@]1(O)CC[C@H]2[C@@H]3CCC4=CC(=O)CCC4=C3[C@H](c3ccc(N(C)C)cc3)C[C@@]21C
inactive: [2]

CCc1c(C)[nH]c2c1C(=O)C(CN1CCOCC1)CC2 (stereo not drawn)
inactive: [2]

CNCCc1ccc(O)c(O)c1
inactive: [1] | [2]

CC(C)(Sc1ccc(CCN(CCCCC2CCCCC2)C(=O)NC2CCCCC2)cc1)C(=O)O
inactive: [2]

c1ccc(CCCN2CCN(CCOC(c3ccccc3)c3ccccc3)CC2)cc1
inactive: [1] | [2]
